Experiment [1] is described as follows: ATG_TCF_b_cat_CIS: Attagene CIS-FACTORIAL HepG2 Assay for human T-Cell-Factor with beta-catenin (TCF/b-cat) (AID 2282965). The settings on record: HepG2 TCF/beta-catenin cis-reporter transcription, actives raise or lower the signal. The essentials:
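Using capillary electrophoresis as the read-out, labelled reporter cDNA fragments from transiently transfected HepG2 were sized and quantified. Exposure lasted 24 hours; activity in either direction was referenced to DMSO.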

Experiment [2] can be described thus: ATG_TAL_CIS: Attagene CIS-FACTORIAL HepG2 Assay for human TAL Basal Promoter (AID 2282966).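 Further: background control endpoint measuring basal TAL promoter reporter mRNA not a specific factor.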 Particulars: HepG2 Attagene cis-factorial TAL promoter reporter; actives raise or lower the signal. The method in brief:
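HepG2 cells transiently transfected with multiplexed cis-promoter reporter units, dosed 24 h. Reporter mRNA quantified by RT-PCR, 6-FAM labelling, HpaI digestion and capillary electrophoresis; TAL basal promoter serves as background control, fitted bidirectionally versus DMSO.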

Experiment [3] can be described thus: ATG_VDRE_CIS: Attagene CIS-FACTORIAL HepG2 Assay for human Vitamin D Receptor Element (VDRE) (AID 2282968). Particulars: HepG2 VDRE cis-reporter transcription, actives raise or lower the signal. The method in brief: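 HepG2 cells transiently transfected with cis-element reporter units, dosed 24 h; reporter mRNA measured by RT-PCR, 6-FAM labeling, HpaI digestion and capillary electrophoresis. Activity fitted bidirectionally against DMSO baseline.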

For experiment [4], the target named is Nuclear receptor subfamily 1 group I member 3 (Homo sapiens) (UniProt Q14994). Briefly: ATG_CAR_TRANS: Attagene TRANS-FACTORIAL HepG2 Assay for human Constitutive Androstane Receptor (CAR) (AID 2282969; active means hit-call score of the fitted dose curve at least 0.9, where 1 is the maximum;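 further: activators raise reporter mRNA above DMSO so AC50 marks induction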). Particulars: HepG2 Attagene TRANS-FACTORIAL CAR reporter. The essentials: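 HepG2 cells transiently transfected with multiplexed GAL4-UAS reporter units expressing chimeric NR-Gal4 proteins; compound exposure 24 h. Reporter mRNA measured by RT-PCR, 6-FAM labelling, HpaI digestion and capillary electrophoresis; gain-of-signal fitted against DMSO baseline.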
Chain of Nuclear receptor subfamily 1 group I member 3 (Homo sapiens) (Q14994 whole entry, looked up, the tested form may be a part): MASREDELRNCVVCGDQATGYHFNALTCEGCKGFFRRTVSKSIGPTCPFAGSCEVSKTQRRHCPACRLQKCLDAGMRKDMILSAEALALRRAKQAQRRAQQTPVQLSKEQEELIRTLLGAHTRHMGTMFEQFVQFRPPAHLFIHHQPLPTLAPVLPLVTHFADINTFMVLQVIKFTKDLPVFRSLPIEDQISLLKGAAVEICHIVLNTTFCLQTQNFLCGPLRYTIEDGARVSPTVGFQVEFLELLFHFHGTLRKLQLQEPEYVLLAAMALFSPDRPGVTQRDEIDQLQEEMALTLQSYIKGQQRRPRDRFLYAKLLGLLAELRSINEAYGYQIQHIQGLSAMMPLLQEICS

The target of experiment [5] is Estrogen receptor (Homo sapiens) (UniProt P03372). Nature of the experiment: ATG_ERa_TRANS: Attagene TRANS-FACTORIAL HepG2 Assay for human Estrogen Receptor alpha (ERa) (AID 2282970; active means hit-call score of the fitted dose curve at least 0.9, where 1 is the maximum). Particulars: HepG2 Attagene TRANS ERa GAL4 reporter, mRNA. The essentials:
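HepG2 cells transiently transfected with multiplexed GAL4-UAS reporter units read out chimeric NR-Gal4 activity. After 24 h compound exposure, reporter mRNA was quantified by RT-PCR, 6-FAM labeling, HpaI digestion and capillary electrophoresis, relative to DMSO.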

Experiment [6] concerns the target X-box-binding protein 1 (Homo sapiens) (UniProt P17861). Briefly: ATG_Xbp1_CIS: Attagene CIS-FACTORIAL HepG2 Assay for human X-box Binding Protein 1 (XBP1) (AID 2282972). Particulars: HepG2 XBP1 cis-element reporter, Attagene multiplex; actives raise or lower the signal. The method in brief:
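HepG2 cells transiently transfected with multiple cis-element reporter units report endogenous TF activity; 24 h exposure, then reporter mRNA measured by RT-PCR, 6-FAM labelling, HpaI digestion and capillary electrophoresis. Bidirectional fitting versus DMSO.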

Experiment [7] in a line: ATG_M_19_TRANS: Attagene TRANS-FACTORIAL HepG2 Assay for M19 Transcription Factor (Internal Marker) (AID 2282974; active means hit-call score of the fitted dose curve at least 0.9, where 1 is the maximum). Particulars: HepG2 Attagene TRANS-FACTORIAL M19 internal marker reporter. The essentials:
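Measured here: internal-marker reporter transcript from HepG2 cells transfected with MRTUs, harvested at 24 h. cDNA PCR products were 6-FAM labelled by primer extension, cut with HpaI for 2 h at 37 C, and resolved by CE.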

Experiment [8] concerns the target Steroid hormone receptor ERR1 (Homo sapiens) (UniProt P11474). Nature of the experiment: ATG_ERRa_TRANS: Attagene TRANS-FACTORIAL HepG2 Assay for human Estrogen-Related Receptor alpha (ERRa) (AID 2282971; active means hit-call score of the fitted dose curve at least 0.9, where 1 is the maximum). The settings on record: HepG2 Attagene TRANS reporter, ERRa transactivation. The method in brief:
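HepG2 cells transiently transfected with GAL4-UAS reporter units and chimeric NR-Gal4 constructs; after 24 hour compound incubation, reporter mRNA quantified by RT-PCR, fluorescent labelling and capillary electrophoresis, gain of signal versus DMSO.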

The nature of experiment [9]: ATG_TGFb_CIS: Attagene CIS-FACTORIAL HepG2 Assay for human Transforming Growth Factor (TGF) (AID 2282967). Particulars: HepG2 Attagene CIS TGFb reporter, mRNA transcription; actives raise or lower the signal. The method in brief: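 After a 24-hour incubation with compound, transfected HepG2 cells were lysed for RNA; reporter cDNA was amplified, fluorescently end-labeled and separated by CE. DMSO served as baseline for bidirectional fits.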

The structures appear in SMILES notation. Values joined by “and” are separate entries in the source; they are usually repeats but may differ in a detail not shown here. Equal values may be shown once. Records with an inconclusive call do not appear. A structure can be active in one record and inactive in another. Active and inactive are the calls of the source. How the source made its calls, unless noted: active means hit-call score of the fitted dose curve at least 0.9, where 1 is the maximum; inactive means score below 0.9.

Chain of X-box-binding protein 1 (Homo sapiens) (P17861 whole entry, looked up): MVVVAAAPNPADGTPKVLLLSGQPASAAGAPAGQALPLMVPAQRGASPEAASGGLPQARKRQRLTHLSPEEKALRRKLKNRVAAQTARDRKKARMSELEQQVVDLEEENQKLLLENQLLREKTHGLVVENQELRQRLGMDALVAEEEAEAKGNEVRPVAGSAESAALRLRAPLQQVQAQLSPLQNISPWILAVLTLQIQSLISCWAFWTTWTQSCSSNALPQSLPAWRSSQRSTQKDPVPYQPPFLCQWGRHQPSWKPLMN
Chain of Steroid hormone receptor ERR1 (Homo sapiens) (P11474 whole entry, looked up, the tested form may be a part): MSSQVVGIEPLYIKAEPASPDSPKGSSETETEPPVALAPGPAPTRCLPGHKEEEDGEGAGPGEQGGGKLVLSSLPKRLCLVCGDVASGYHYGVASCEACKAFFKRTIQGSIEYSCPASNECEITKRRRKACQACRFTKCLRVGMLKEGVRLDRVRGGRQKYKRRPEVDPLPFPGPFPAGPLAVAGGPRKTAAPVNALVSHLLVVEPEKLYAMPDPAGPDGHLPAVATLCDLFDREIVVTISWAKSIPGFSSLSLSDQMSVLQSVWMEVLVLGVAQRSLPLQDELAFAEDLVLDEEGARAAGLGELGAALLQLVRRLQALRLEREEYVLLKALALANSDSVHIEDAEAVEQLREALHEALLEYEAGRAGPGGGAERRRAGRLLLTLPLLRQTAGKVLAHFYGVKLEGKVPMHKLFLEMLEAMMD
Chain of Estrogen receptor (Homo sapiens) (P03372 whole entry, looked up, the tested form may be a part): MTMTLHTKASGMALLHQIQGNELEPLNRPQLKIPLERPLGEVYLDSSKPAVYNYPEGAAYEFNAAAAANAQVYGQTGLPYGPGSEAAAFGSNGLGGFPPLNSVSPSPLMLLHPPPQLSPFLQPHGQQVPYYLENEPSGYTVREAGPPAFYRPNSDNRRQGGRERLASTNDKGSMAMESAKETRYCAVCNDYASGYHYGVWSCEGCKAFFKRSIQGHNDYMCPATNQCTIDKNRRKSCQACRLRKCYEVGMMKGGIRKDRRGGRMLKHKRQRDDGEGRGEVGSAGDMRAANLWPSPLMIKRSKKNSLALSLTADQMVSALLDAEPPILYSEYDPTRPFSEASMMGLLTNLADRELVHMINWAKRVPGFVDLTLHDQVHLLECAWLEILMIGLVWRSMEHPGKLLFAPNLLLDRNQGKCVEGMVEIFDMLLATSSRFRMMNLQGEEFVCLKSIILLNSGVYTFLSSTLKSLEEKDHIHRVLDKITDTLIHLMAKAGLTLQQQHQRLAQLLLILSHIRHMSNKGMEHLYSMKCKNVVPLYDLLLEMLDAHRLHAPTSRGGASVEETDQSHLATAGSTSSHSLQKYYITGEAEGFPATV

By AC50 is commonly meant the concentration at which the activity in the assay is half-maximal. Take `C=C(C)C(=O)OCCC(F)(F)C(F)(F)C(F)(F)C(F)(F)C(F)(F)C(F)(F)F`: the outcome in experiment [1], in experiment [2], in experiment [3], in [4], in experiment [6] and in [7] was inactive. For the same compound, the AC50 in experiment [5] was 38.4 µM (active) and 49.2 µM (active).

Consider `FC(F)(I)C(F)(F)C(F)(F)C(F)(F)C(F)(F)C(F)(F)I`, for which the AC50 in [1] is 11.1 µM (active); in experiment [4] it was 45.5 µM (active); in experiment [5], 0.00593 µM (active). The compound was classed as inactive in [2], in [3], in [6] and in experiment [7].

On to `O=C(OCCOCCOC(=O)c1ccccc1)c1ccccc1`, for which the outcome in [1], in [2], in experiment [3], in experiment [6] and in [7] was inactive.

As for `CCCCCCCCCCCCCCCS(=O)(=O)Oc1ccccc1`, the compound was called inactive in experiment [1], in experiment [2], in experiment [3], in experiment [4], in experiment [5] and in experiment [6].

With `CCN(CC)CCNc1ccc(CNC=O)c2sc3ccc(OC)cc3c(=O)c12`, the outcome in experiment [1], in experiment [2] and in experiment [8] was inactive. The AC50 in experiment [3] was 0.689 µM (active); in experiment [5] it was 1.05 µM (active); in [6], 0.766 µM (active).

For the compound `Cc1cc(C)c(O)c(C)c1`, the compound was called inactive in [1], in experiment [2], in experiment [9], in experiment [4], in [6] and in experiment [7]. For the same compound, the AC50 in [5] was 100 µM (active).

`Cc1cc(CCN2CCN(c3nsc4ccccc34)CC2)cc2c1NC(=O)CC2(C)C`: the compound was classed as inactive in experiment [1], in [2], in experiment [4], in experiment [5] and in [8]. The AC50 in [3] was 4.92 µM (active); in [6], 11 µM (active).

With `CN1CCC[C@H]1c1cccnc1`, the compound was classed as inactive in experiment [1], in experiment [2], in experiment [3], in experiment [4] and in experiment [6]. Moreover, the AC50 in experiment [5] is 61.2 µM (active).

As to `CCc1nn(C2CCCCC2)c2cc(C3(C#N)CCC(C(=O)O)CC3)ccc12` (centres undefined), the AC50 is 52.3 µM (active) in experiment [1] and 48.7 µM (active) in experiment [3]. For the same compound, the result in [2], in [5] and in [6] was inactive.

Turning to `CC(=O)CC(C)(C)O`, the compound was classed as inactive in experiment [1], in [2], in [3], in experiment [8], in experiment [6] and in [7]. The AC50 in experiment [5] is 26.5 µM (active).

Turning to `NC(=O)N1C(=O)C(C(=O)c2cc(Cl)cs2)c2cc(F)c(Cl)cc21` (centres undefined), the compound was called inactive in experiment [1], in [2], in experiment [5], in experiment [8] and in [7]. Also, the AC50 in experiment [3] was 9.88 µM (active); in [6], 14.1 µM (active).

For `CC(=O)NC1(c2cccc(F)c2)CCN(CC[C@@]2(c3ccc(Cl)c(Cl)c3)CN(c3ccccc3)C(=O)CO2)CC1`, the AC50 in experiment [1] is 8.64 µM (active); in [3], 39.8 µM (active); in experiment [6], 25.7 µM (active). For the same compound, the outcome in [2] and in [7] was inactive.

For the compound `NCC(F)(F)C(F)(F)C(F)(F)C(F)(F)C(F)(F)C(F)(F)C(F)(F)F`, the compound was called inactive in experiment [1], in experiment [2], in experiment [3], in experiment [4], in experiment [5] and in [8]. Moreover, the result in experiment [6] was inactive.

With `CCCCOCCO`, the outcome in experiment [1], in [2], in [3], in experiment [4], in experiment [5] and in experiment [8] was inactive. Further, the result in experiment [6] and in experiment [7] was inactive.

As to `C[C@@H]1C[C@H]2[C@@H]3CCC4=CC(=O)C=C[C@]4(C)[C@@]3(F)[C@@H](O)C[C@]2(C)[C@@]1(O)C(=O)COP(=O)(O)O`, the outcome in experiment [1], in experiment [2], in [3], in experiment [5], in experiment [6] and in experiment [7] was inactive.

As for `CCCCCCCCCCCCCC[N+](C)(C)C`, the AC50 in experiment [1] is 17.2 µM (active) and 7.58 µM (active); in experiment [8] it was 25.7 µM (active); in experiment [6], 6.33 µM (active). In addition, the call in experiment [2], in [3], in experiment [5], in [8], in [6] and in experiment [7] was inactive.

On to `CCCOc1sc(C(=O)N2CCC(c3cc(CN)ccc3F)CC2)c(C)c1Br`, for which the outcome in experiment [1], in experiment [2], in experiment [3], in experiment [5], in [6] and in [7] was inactive.

In the case of `CCCCC[C@H](O)CC(=O)CCc1ccc(O)c(OC)c1`, the call in experiment [1], in [2], in experiment [4], in experiment [5], in experiment [8] and in experiment [6] was inactive. For the same compound, in experiment [3], the AC50 is 27.7 µM (active).

With `N#C[C@@H]1CC(F)(F)CN1C(=O)CNC1CC2CCC(C1)N2c1ncccn1` (some centres undefined), the compound was classed as inactive in experiment [1], in [2], in [5], in [8], in [6] and in [7].

The values above are taken from PubChem BioAssay (EPA / NIEHS).
